# Laboratory results taken from ChEMBL document CHEMBL3988442, “University of Dundee, Small-Polar-MMV Screening Library” (2021).
# For some assays here: Entries with a potency or affinity are not part of this list.
# Legend:
# Design in all cases: scale not given: direction of the effect not stated beside the values
# [1] = target: Protein translocase subunit SecA (Escherichia coli (strain K12)) (UniProt P10408); assay: Assay to Identify E. coli SecA ATPase Inhibitors; assay type: functional; settings: 30 µM
# Chain of Protein translocase subunit SecA (Escherichia coli (strain K12)) (P10408 whole entry): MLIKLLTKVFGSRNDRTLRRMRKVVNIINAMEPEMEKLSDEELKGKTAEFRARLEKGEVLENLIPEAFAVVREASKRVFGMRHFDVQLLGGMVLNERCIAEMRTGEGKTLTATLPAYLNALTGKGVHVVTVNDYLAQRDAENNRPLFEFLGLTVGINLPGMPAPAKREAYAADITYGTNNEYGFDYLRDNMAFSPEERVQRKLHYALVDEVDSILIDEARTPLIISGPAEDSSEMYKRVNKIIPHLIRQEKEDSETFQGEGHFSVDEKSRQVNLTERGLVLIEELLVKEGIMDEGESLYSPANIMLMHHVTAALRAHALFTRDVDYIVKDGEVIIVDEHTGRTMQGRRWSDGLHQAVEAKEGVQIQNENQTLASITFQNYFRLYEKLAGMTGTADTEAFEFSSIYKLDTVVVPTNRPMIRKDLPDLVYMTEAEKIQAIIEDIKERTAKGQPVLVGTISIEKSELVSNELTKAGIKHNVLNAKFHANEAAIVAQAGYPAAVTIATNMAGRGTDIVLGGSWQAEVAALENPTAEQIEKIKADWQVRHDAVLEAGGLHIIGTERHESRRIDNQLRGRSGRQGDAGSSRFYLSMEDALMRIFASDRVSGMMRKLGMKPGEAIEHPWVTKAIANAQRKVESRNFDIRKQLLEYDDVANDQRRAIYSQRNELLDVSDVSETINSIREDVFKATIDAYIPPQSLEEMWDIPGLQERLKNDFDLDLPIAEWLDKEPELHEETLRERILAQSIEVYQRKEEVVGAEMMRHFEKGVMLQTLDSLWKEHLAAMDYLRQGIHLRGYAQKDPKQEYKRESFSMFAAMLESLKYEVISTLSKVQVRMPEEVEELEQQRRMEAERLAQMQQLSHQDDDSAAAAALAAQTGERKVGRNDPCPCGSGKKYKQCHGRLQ
# [2] = target: T1, Ubiquitin-activating enzyme e1, putative (Leishmania donovani (strain BPK282A1)) (UniProt E9BSI1); assay: Leishmania donovani Ubiquitin Activating Enzyme (LdE1); assay type: functional; settings: 30 µM
# T1 sequence (whole entry): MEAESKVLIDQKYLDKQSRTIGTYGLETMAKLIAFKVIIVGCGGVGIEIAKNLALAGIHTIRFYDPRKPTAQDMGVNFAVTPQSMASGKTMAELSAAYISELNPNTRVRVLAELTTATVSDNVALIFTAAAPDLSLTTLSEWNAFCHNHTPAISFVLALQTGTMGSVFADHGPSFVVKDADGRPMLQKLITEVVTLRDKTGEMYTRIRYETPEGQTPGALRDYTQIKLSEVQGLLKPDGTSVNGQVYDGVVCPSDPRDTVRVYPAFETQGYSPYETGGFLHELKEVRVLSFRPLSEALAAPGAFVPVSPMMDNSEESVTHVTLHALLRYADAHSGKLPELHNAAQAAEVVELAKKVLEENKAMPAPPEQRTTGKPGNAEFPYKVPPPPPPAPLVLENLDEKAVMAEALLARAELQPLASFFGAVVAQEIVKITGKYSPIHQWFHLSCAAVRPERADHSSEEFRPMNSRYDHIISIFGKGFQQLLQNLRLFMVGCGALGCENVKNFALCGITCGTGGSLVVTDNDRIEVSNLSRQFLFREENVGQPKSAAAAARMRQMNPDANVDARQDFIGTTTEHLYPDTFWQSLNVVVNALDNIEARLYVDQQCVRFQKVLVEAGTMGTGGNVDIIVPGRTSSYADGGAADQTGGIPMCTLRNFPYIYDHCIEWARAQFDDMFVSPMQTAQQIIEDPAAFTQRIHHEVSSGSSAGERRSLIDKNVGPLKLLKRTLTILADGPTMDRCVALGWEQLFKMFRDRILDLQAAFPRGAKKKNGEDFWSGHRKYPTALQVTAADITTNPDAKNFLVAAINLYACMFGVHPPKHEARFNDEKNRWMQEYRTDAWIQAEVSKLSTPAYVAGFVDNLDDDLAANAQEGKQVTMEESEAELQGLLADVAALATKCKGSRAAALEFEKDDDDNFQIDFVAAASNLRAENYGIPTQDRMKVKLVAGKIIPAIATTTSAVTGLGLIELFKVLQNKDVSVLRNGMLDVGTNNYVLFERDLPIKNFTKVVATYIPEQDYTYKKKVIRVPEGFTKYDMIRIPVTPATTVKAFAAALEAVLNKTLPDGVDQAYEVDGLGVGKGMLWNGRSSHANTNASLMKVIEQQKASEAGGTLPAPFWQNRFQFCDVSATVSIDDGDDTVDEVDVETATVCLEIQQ
# [3] = target: AMP-activated protein kinase, AMPK (Homo sapiens) (UniProt P54646+O43741+P54619+Q9UGJ0+Q9Y478+Q13131+Q9UGI9); assay: AMP-dependent Kinase enzyme assay. An in vitro enzyme assay that detects ADP turnover that is directly proportional to AMPK activity. This uses naive AMPK that is activated during the assay with MK-8722; assay type: functional; settings: 30 µM
# [4] = target: Sialic acid-binding Ig-like lectin 9 (Homo sapiens) (UniProt Q9Y336); assay: Hs-Siglec9 ALPHAscreen SOP 20170721; settings: 10 µM
# Chain of Sialic acid-binding Ig-like lectin 9 (Homo sapiens) (Q9Y336 whole entry): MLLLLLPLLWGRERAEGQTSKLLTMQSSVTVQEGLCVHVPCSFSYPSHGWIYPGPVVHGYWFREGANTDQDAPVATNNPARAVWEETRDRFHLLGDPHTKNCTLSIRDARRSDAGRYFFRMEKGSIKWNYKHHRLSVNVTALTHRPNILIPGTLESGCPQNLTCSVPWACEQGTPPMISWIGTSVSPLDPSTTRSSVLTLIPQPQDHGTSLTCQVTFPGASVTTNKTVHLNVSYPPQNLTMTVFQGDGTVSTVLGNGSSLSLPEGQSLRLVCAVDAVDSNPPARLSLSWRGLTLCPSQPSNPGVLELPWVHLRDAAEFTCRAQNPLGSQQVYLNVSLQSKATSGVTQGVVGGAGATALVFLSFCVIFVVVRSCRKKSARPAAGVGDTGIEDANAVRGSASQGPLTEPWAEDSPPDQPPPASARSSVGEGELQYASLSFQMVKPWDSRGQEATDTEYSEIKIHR
# [5] = tested on: Trypanosoma cruzi; assay: Trypanosoma cruzi phosphomannomutase and mannose-1-phosphate guanylyltransferase assay; assay type: functional; settings: 10 µM
# [6] = target: T2, Arginase-2, mitochondrial (Homo sapiens) (UniProt P78540); assay: in vitro enzyme assay to detect the production of urea directly proportional to the activity of Arginase II; assay type: functional; settings: 33.3 µM; also: in the data most compounds retested in dose-response had high values
# T2 sequence (whole entry): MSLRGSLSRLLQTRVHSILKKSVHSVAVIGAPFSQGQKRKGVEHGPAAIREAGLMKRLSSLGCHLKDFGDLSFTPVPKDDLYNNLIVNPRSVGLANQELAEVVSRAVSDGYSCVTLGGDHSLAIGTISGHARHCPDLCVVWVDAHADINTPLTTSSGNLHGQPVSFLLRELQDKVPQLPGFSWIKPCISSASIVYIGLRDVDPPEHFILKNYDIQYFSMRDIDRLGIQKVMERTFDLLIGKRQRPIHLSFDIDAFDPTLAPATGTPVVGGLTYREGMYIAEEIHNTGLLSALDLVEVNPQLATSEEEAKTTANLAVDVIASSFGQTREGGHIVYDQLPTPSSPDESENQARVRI
# [7] = target: T3, Proteasome subunit beta (Trypanosoma cruzi) (UniProt O96673); assay: Trypanosoma cruzi proteasome chymotrypsin-like activity (TcProtChymo) assay.; also: in the data most compounds retested in dose-response had high values; assay type: functional; settings: 9.37 µM
# T3 sequence (whole entry): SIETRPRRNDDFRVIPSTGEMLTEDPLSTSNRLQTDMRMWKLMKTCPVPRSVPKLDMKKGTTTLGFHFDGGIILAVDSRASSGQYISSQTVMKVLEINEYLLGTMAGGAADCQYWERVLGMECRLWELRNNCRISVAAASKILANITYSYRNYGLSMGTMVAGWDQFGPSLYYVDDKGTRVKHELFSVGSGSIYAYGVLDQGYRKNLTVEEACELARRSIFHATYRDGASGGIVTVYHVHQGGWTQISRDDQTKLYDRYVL
# [8] = species on record: Homo sapiens; assay: To identify inhibition of the IFN signalling (Jak-Stat) pathway via expression of an eGFP reporter gene under the control of an IFN-stimulated response element (ISRE) containing MxA promoter.; assay type: functional; settings: 30 µM
# [9] = target: T4, Tyrosyl-tRNA synthetase, putative (Trypanosoma cruzi (strain CL Brener)) (UniProt Q4DSP6); assay: Trypanosoma cruzi tyrosyl tRNA synthetase (TcYRS) _High Tyrosine SOP; assay type: functional; settings: 30 µM; also: in the data most compounds retested in dose-response had high values
# T4 sequence (whole entry): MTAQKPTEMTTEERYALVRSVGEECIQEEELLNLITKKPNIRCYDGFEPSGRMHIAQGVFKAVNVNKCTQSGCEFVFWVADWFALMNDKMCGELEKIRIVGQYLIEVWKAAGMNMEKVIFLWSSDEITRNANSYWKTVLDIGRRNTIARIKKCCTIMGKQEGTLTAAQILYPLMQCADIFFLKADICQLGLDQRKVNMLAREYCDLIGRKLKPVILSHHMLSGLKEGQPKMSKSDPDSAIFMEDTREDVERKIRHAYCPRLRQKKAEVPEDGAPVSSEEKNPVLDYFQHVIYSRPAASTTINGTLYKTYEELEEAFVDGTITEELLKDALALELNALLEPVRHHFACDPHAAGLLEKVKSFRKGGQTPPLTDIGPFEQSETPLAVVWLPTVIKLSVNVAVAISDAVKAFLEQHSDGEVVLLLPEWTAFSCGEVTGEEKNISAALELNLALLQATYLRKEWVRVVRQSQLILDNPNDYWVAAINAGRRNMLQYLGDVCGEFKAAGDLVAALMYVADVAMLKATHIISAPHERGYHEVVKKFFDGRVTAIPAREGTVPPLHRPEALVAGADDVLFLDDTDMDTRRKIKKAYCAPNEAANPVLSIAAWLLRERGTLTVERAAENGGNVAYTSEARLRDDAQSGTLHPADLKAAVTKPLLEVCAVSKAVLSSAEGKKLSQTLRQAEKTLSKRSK
# [10] = target: T4, Tyrosyl-tRNA synthetase, putative (Trypanosoma cruzi (strain CL Brener)); assay: Trypanosoma cruzi tyrosyl tRNA synthetase (TcYRS) SOP; assay type: functional; settings: 30 µM
# [11] = target: Chromo domain-containing protein 1 (Saccharomyces cerevisiae (strain ATCC 204508 / S288c) (Baker's yeast)) (UniProt P32657); assay: ScCHD-1 Enzyme Inhibition Assay; assay type: functional; settings: 30 µM; also: in the data most compounds retested in dose-response had high values
# Chain of Chromo domain-containing protein 1 (Saccharomyces cerevisiae (strain ATCC 204508 / S288c) (Baker's yeast)) (P32657 whole entry, the tested form may be a part): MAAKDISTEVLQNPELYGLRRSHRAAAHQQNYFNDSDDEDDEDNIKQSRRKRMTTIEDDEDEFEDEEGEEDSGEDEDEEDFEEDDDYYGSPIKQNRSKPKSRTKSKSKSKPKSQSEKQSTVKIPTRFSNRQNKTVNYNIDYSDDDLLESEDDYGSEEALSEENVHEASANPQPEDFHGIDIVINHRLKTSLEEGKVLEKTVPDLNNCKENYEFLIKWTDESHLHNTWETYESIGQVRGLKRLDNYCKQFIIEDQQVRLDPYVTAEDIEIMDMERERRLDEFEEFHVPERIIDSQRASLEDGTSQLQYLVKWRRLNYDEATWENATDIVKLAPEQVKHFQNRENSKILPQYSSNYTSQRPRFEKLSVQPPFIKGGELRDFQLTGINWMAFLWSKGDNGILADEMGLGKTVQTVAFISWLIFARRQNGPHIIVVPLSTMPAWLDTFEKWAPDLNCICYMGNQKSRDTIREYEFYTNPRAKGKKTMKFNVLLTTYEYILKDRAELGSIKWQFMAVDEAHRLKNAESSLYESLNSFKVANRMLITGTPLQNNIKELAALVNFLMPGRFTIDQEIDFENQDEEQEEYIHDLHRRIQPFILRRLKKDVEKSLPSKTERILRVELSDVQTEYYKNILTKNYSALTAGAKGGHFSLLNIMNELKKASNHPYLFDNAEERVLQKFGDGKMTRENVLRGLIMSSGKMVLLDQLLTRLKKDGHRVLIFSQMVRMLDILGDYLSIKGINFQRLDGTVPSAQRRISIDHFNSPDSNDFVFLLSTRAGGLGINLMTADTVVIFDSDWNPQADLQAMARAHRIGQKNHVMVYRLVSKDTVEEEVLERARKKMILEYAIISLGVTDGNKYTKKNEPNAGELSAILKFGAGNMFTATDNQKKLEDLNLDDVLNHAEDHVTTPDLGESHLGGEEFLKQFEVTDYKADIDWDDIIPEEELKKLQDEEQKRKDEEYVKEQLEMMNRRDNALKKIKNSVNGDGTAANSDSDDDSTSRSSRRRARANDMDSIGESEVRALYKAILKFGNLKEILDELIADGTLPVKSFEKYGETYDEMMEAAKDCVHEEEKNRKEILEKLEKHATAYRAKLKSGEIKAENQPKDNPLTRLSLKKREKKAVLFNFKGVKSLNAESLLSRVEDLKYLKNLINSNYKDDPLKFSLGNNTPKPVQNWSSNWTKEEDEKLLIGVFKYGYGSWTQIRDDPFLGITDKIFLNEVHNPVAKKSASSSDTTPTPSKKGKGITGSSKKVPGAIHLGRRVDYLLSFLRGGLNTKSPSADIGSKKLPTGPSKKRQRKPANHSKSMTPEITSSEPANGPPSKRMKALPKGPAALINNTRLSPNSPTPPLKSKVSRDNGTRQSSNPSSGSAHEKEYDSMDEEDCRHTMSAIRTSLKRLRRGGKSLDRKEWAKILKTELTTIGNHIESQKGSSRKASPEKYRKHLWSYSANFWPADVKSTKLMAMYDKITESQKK
Structure (SMILES),Percent Effect [1] [%],Percent Effect [2] [%],Percent Effect [3] [%],Percent Effect [4] [%],Percent Effect [5] [%],Percent Effect [6] [%],Percent Effect [7] [%],Percent Effect [8] [%],Percent Effect [9] [%],Percent Effect [10] [%],Percent Effect [11] [%]
O=C(C1CCS(=O)(=O)C1)N1CCN(c2cnccn2)CC1 (stereo unspecified),-5.3,16.2,-5.15,-2.95,-7.52,0.185,6.46,14.3,5.94,15.8,-4.21
CCc1n[nH]c(C2CN(Cc3nnc(C4CC4)n3C)CCO2)n1 (stereo unspecified),0.518,20.8,-9.24,-6.88,-1.08,3.16,12.7,30.4,2.86,9.41,-17.9
Cc1ncccc1NC(=O)[C@H]1C[C@@H]2CCN(Cc3nccs3)C[C@@H]2O1,0.0943,10.8,6.53,-5.38,0.293,2.23,24.4,1.37,7.57,17.9,-3.63
CCS(=O)(=O)N1C[C@H]2C[C@H](C(=O)N(C)C)[C@@H](C1)O2,-1.35,8,9.37,0.653,-5.51,3.03,5.55,5.25,4.25,6.41,-3.75
CN(Cc1cn2c(n1)CN(C1CCOC1)CC2)Cc1ccco1 (stereo unspecified),0.0628,5.33,0.778,1.26,5.99,-58.2,16.1,15.2,6.25,20,-10.2
O=C1CO[C@@H]2CN(S(=O)(=O)c3ccccc3)C[C@H]2N1CC1CC1,-1.03,8,4.02,2.54,-3.28,-44.3,7.86,-3.38,-8.33,-20,-6.74
Cc1ncsc1C(=O)N1CCCC(c2noc(C(C)C)n2)C1 (stereo unspecified),-4.54,15.3,-8.18,26.1,2.43,33.5,15.3,7.22,6.32,15.4,-10.2
CC(C)C(Sc1nnc(C2CC2)n1C1CC1)C(=O)NCc1cccnc1 (stereo unspecified),1.83,-2.6,-2.77,5.12,5.24,-1.42,3.21,-24.2,5.83,12.2,-8.74
CC(C)c1nnc2n1CCN(CCCS(=O)(=O)c1ccccc1)C2,-2.39,7.79,4.29,7.26,6.18,-4.27,7.94,0.936,1.94,14.6,-8.88
Cc1nc(C)n(CC2CN(c3ncccn3)Cc3nccn3C2)n1 (stereo unspecified),-6.81,8.11,-2.43,1.67,-3.42,-2.73,6.44,2.81,2.15,11.1,-2.96
Cn1ccnc1CN1CCN(CC(O)c2ccc(F)c(F)c2)CC1 (stereo unspecified),-8.39,10.4,-6.83,-0.647,-6.93,1.42,0.507,29.6,0,-2.44,-2.48
Cc1cnn(CC2CCCCN2C(=O)Cc2csc(C)n2)c1 (stereo unspecified),-3.54,-3.8,5.27,1.29,-5.64,-0.645,6.17,13.6,2.08,-2.53,-19.5
Cc1cnn(CCC(=O)N2CCC(Nc3cccnn3)CC2)c1,-6.66,5.41,1.21,3.62,-5,-2,-3.6,16.4,0.493,-8.64,2.32
CCN(c1ccc(C(=O)NCCCN2CCOCC2)cc1)S(=O)(=O)CC,-3.73,10.5,-2.83,-8.52,-6.33,2.37,15.8,-2.55,-1.06,-2.6,-5.76
CCn1ccnc1CN1CCN(CCC(=O)NC(C)(C)C)CC1C (stereo unspecified),-2.88,8.11,-0.327,5.56,3.71,10,5.16,5.99,10.9,15.8,-3.56
CN1C(=O)C(c2cccnc2)CC12CCN(C(=O)c1cccn1C)CC2 (stereo unspecified),-1.55,0,-0.439,0.0913,0,4.48,6.67,-2.67,-3.12,-2.5,-4.59
